Test results as given in PubChem BioAssay AID1159580 (chemical genetic matrix, 2015).
“And” between values parts separate entries of the source, which are not always exact repeats. Identical values can stand only once. Screen size: about 5,500 compounds; about 2,000 (36%) were called active. Inconclusive results (about 18%) are left out. No stated cut-off is given here; in the data, active means normalized growth mostly below about 0.91 (no sharp cut-off); inconclusive means no clear call, values can overlap the other calls; inactive means mostly above about 0.92. This is one part of the list.

Assay: chemical genetic growth profiling, strain panel (AID 1159580);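 further: tested at 20 µM; growth read once vehicle control cultures reached saturation at 30 °C; 1 = growth at the plate median or of vehicle wells; lower values mean less growth of the strain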
Conditions: S. cerevisiae deletion strains, growth OD

Measured: normalized growth

COc1ccc(C2C(=O)c3ccccc3C2=O)cc1
inactive: locus YAL013W, strain DEP1, active compounds read low 0.997 | locus YAL021C, strain ccr4, active compounds read low 1.01 | locus YAL026C, strain drs2, active compounds read low 0.983 | locus YAL030W, strain snc1, active compounds read low 1 | locus YBL061C, strain skt5, active compounds read low 1.01 | locus YBR009C, strain hhf1, active compounds read low 0.998 | locus YBR021W, strain FUR4, active compounds read low 1.01 | locus YBR023C, strain chs3, active compounds read low 1.01 | locus YBR171W, strain sec66, active compounds read low 0.978 | locus YBR229C, strain ROT2, active compounds read low 1 | locus YBR231C, strain swc5, active compounds read low 1.02 | locus YBR279W, strain paf1, active compounds read low 1.01 | locus YCL011C, strain gbp2, active compounds read low 0.979 | locus YCL016C, strain dcc1, active compounds read low 1.03 | locus YCL029C, strain bik1, active compounds read low 0.983 | locus YCL069W, strain vba3, active compounds read low 0.986 | locus YCR088W, strain abp1, active compounds read low 0.999 | locus YDL005C, strain med2, active compounds read low 1.02 | locus YDL035C, strain GPR1, active compounds read low 1.01 | locus YDL040C, strain nat1, active compounds read low 1.02 | locus YDL074C, strain BRE1, active compounds read low 0.994 | locus YDL101C, strain DUN1, active compounds read low 1 | locus YDL185W, strain tfp1, active compounds read low 0.921 | locus YDL192W, strain arf1, active compounds read low 0.988 | locus YDR001C, strain nth1, active compounds read low 0.964 | locus YDR069C, strain doa4, active compounds read low 1.01 | locus YDR101C, strain arx1, active compounds read low 1.03 | locus YDR137W, strain rgp1, active compounds read low 0.978 | locus YDR150W, strain NUM1, active compounds read low 0.988 | locus YDR159W, strain sac3, active compounds read low 1.01 | locus YDR162C, strain NBP2, active compounds read low 1.02 | locus YDR195W, strain ref2 1.09 | locus YDR297W, strain sur2, active compounds read low 0.993 | locus YDR318W, strain mcm21, active compounds read low 0.993 | locus YDR334W, strain swr1, active compounds read low 0.983 | locus YDR335W, strain msn5, active compounds read low 1.02 | locus YDR388W, active compounds read low 1.01 | locus YDR392W, strain spt3, active compounds read low 1.02 | locus YDR502C, strain sam2, active compounds read low 0.998 | locus YEL003W, strain gim4, active compounds read low 0.993 | locus YEL037C, strain rad23, active compounds read low 0.994 | locus YEL061C, strain CIN8 (second series), active compounds read low 0.975 | locus YEL061C, strain CIN8, active compounds read low 0.98 | locus YER015W, strain faa2, active compounds read low 1.01 | locus YER016W, strain bim1, active compounds read low 0.995 | locus YER110C, active compounds read low 0.985 | locus YER111C, strain swi4, active compounds read low 0.994 | locus YER155C, strain BEM2 (second series), active compounds read low 0.993 | locus YER155C, strain BEM2, active compounds read low 0.998 | locus YER167W, strain BCK2, active compounds read low 1 | locus YFR010W, strain ubp6, active compounds read low 1.02 | locus YGL078C, strain dbp3, active compounds read low 0.99 | locus YGL086W, strain mad1, active compounds read low 1.01 | locus YGL167C, strain pmr1, active compounds read low 1 | locus YGL173C, strain kem1, active compounds read low 1.02 | locus YGL227W, strain vid30, active compounds read low 0.974 | locus YGL240W, strain doc1, active compounds read low 1.02 | locus YGL248W, strain PDE1, active compounds read low 1 | locus YGL253W, strain hxk2, active compounds read low 1.01 | locus YGR078C, strain PAC10, active compounds read low 0.998 | locus YGR135W, strain pre9, active compounds read low 0.963 | locus YGR252W, strain gcn5, active compounds read low 0.956 | locus YHR013C, strain ard1, active compounds read low 1.02 | locus YHR027C, strain rpn1, active compounds read low 1.01 | locus YHR030C, strain SLT2, active compounds read low 0.977 and 0.898 | locus YHR079C, strain IRE1 (second series), active compounds read low 0.991 | locus YHR079C, strain IRE1, active compounds read low 0.857 | locus YHR094C, strain hxt1, active compounds read low 0.999 | locus YHR129C, strain ARP1, active compounds read low 1.01 | locus YHR142W, strain chs7, active compounds read low 1.02 | locus YHR200W, strain rpn10, active compounds read low 0.995 | locus YIL066C, strain RNR3, active compounds read low 0.996 | locus YIL073C, strain SPO22, active compounds read low 0.977 | locus YIL125W, strain kgd1, active compounds read low 0.997 | locus YIR030C, strain dcg1, active compounds read low 0.987 | locus YJL092W, strain hpr5, active compounds read low 0.969 | locus YJL095W, strain BCK1 (second series), active compounds read low 0.981 | locus YJL095W, strain BCK1, active compounds read low 1 and 0.908 | locus YJL115W, strain asf1, active compounds read low 0.998 | locus YJL129C, strain trk1, active compounds read low 1.02 | locus YJL134W, strain LCB3, active compounds read low 1 | locus YJL154C, strain vps35, active compounds read low 0.99 | locus YJL164C, strain tpk1, active compounds read low 0.999 | locus YJL166W, strain qcr8, active compounds read low 1.01 | locus YJL168C, strain set2, active compounds read low 1.02 | locus YJL187C, strain SWE1 (second series), active compounds read low 0.998 | locus YJR043C, strain POL32, active compounds read low 1
